Experimental findings from PubChem BioAssay (NCI) are described below.

Experiment in all cases: NCI-60 one-dose screen, 48 h (100 = growth as untreated, 0 = no growth, -100 = all killed)
For one experiment, the system named is HCT-15 colon. Particulars: 10 µM unless noted.
A further experiment concerns HT29 colon. The following applies: 10 µM unless noted.
A further experiment relates to SNB-75 CNS. The following applies: 10 µM unless noted.
The test system of the next experiment is SNB-19 CNS. The following applies: 10 µM unless noted.
For the next experiment, the system named is U251 CNS. The following applies: 10 µM unless noted.
A further experiment concerns PC-3 prostate. Particulars: 10 µM unless noted.
Another experiment has as its system SK-MEL-5 melanoma. Particulars: 10 µM unless noted.
The test system of a further experiment is UACC-62 melanoma. The following applies: 10 µM unless noted.
For another experiment, the system named is LOX IMVI melanoma. Particulars: 10 µM unless noted.
The test system of the next experiment is SK-MEL-28 melanoma. The following applies: 10 µM unless noted.
A further experiment has as its system SK-MEL-2 melanoma. Particulars: 10 µM unless noted.
The subject of another experiment is SN12C renal. Particulars: 10 µM unless noted.
The next experiment concerns UO-31 renal. Particulars: 10 µM unless noted.
The subject of another experiment is TK-10 renal. The following applies: 10 µM unless noted.
The subject of a further experiment is ACHN renal. Particulars: 10 µM unless noted.
For the next experiment, the system named is CAKI-1 renal. The following applies: 10 µM unless noted.
The test system of a further experiment is A498 renal. Particulars: 10 µM unless noted.
The subject of a further experiment is MOLT-4 leukemia. The following applies: 10 µM unless noted.
A further experiment has as its system CCRF-CEM leukemia. The following applies: 10 µM.

Compounds without any hit were thinned out: in the full panel of roughly 83,000, 20% have a hit.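 The endpoint reported here, percent growth, reads 100 for growth as untreated, 0 for no net growth and -100 for all cells dead.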 Values without a mark were called inactive. The source made the active and inactive calls. How the source made its calls: active means growth percent below 10; inactive means the rest.

In the case of `CCCCCCCCCCCCCCCCCC(=O)Nc1ccc(O)cc1`, the growth in the experiment with HCT-15 colon is 110%; in the experiment with HT29 colon, 96.7%; in the experiment on SNB-75 CNS, 72%; in the experiment on SNB-19 CNS, 118%; with U251 CNS, 93.4%; with PC-3 prostate, 66.6%. In addition, the growth is 105% in the experiment with SK-MEL-5 melanoma; 102% in the experiment on UACC-62 melanoma; 96.9% in the experiment with LOX IMVI melanoma; 103% in the experiment on SK-MEL-28 melanoma; 83.1% in the experiment on SK-MEL-2 melanoma; 75.7% with SN12C renal. The growth with UO-31 renal was 52.5%; with TK-10 renal, 85.3%; in the experiment with ACHN renal, 104%; with CAKI-1 renal it was 95.1%; in the experiment with A498 renal, 109%; in the experiment with MOLT-4 leukemia it was 26.7%.
For the compound `O=C1C=C(OCC=C(C(F)(F)F)C(F)(F)F)c2ccccc2C1=O`, the growth with HCT-15 colon was 11%; with HT29 colon, 6.37% (active); in the experiment with SNB-75 CNS, 66.6%; in the experiment with SNB-19 CNS, 61%; in the experiment on U251 CNS, 39.7%; in the experiment with PC-3 prostate, -19% (active). Also, the growth in the experiment with SK-MEL-5 melanoma was 33.5%; in the experiment on UACC-62 melanoma it was 63.7%; in the experiment with LOX IMVI melanoma it was -62.4% (active); in the experiment on SK-MEL-28 melanoma, -17.5% (active); with SK-MEL-2 melanoma, 12.4%; with SN12C renal, -15.1% (active). Moreover, the growth in the experiment on UO-31 renal is 49.9%; with TK-10 renal it was 53.5%; in the experiment on CAKI-1 renal, 4.75% (active); in the experiment with A498 renal, 80.9%; with CCRF-CEM leukemia, -33.9% (active); in the experiment with MOLT-4 leukemia, -36.9% (active).
Turning to `O=C(NCCO)C(F)(F)F`, the growth in the experiment on HCT-15 colon is 96.9%; in the experiment with HT29 colon, 104%; in the experiment with SNB-75 CNS it was 101%; with SNB-19 CNS, 94.6%; in the experiment on U251 CNS, 97.1%; in the experiment with PC-3 prostate, 103%. In addition, the growth in the experiment on SK-MEL-5 melanoma is 115%; in the experiment with UACC-62 melanoma, 102%; in the experiment with LOX IMVI melanoma it was 103%; in the experiment with SK-MEL-28 melanoma it was 111%; in the experiment on SK-MEL-2 melanoma it was 105%; in the experiment on SN12C renal, 102%. In addition, the growth in the experiment on UO-31 renal is 94.2%; in the experiment with TK-10 renal, 102%; in the experiment with ACHN renal, 101%; in the experiment on CAKI-1 renal, 95.9%; in the experiment with A498 renal it was 107%; with MOLT-4 leukemia, 99.3%.
Regarding `O=C(O)COc1ccc([N+](=O)[O-])cc1Cl`, the growth is 94.1% with HCT-15 colon; 113% with HT29 colon; 94.3% in the experiment with SNB-75 CNS; 107% with SNB-19 CNS; 96.5% in the experiment with U251 CNS; 97.6% in the experiment with PC-3 prostate. The growth with SK-MEL-5 melanoma is 106%; in the experiment with UACC-62 melanoma, 111%; with LOX IMVI melanoma it was 100%; in the experiment with SK-MEL-28 melanoma, 104%; in the experiment on SK-MEL-2 melanoma, 107%; in the experiment on SN12C renal, 88.7%. Moreover, the growth was 105% in the experiment on UO-31 renal; 103% in the experiment on TK-10 renal; 102% with ACHN renal; 115% in the experiment on A498 renal; 88.8% in the experiment on CCRF-CEM leukemia; 99.2% with MOLT-4 leukemia.
As to `COc1ccc(-c2nnc(SCC(=O)Nc3ccc(C(=O)/C=C/c4cc(OC)c(OC)c(OC)c4)cc3)n2-c2ccccc2)cc1OC`, the growth with HCT-15 colon is 8.91% [100 µM] (active); in the experiment on HT29 colon, 3.6% [100 µM] (active); with SNB-75 CNS, -22% [100 µM] (active); with SNB-19 CNS, -19.9% [100 µM] (active); with U251 CNS it was -96.9% [100 µM] (active); in the experiment on PC-3 prostate, 10.9% [100 µM]. For the same compound, the growth in the experiment with SK-MEL-5 melanoma was -14.6% [100 µM] (active); with UACC-62 melanoma, -42.9% [100 µM] (active); in the experiment on LOX IMVI melanoma it was -88.5% [100 µM] (active); with SK-MEL-28 melanoma, 18.3% [100 µM]; with SK-MEL-2 melanoma, -26.1% [100 µM] (active); in the experiment on SN12C renal, 31.8% [100 µM]. Also, the growth in the experiment on UO-31 renal is 67.5% [100 µM]; in the experiment on TK-10 renal, -42.5% [100 µM] (active); in the experiment with ACHN renal, 1.79% [100 µM] (active); in the experiment on CAKI-1 renal, 1.67% [100 µM] (active); with A498 renal, -69.7% [100 µM] (active); in the experiment with MOLT-4 leukemia it was 44.5% [100 µM].
For `CCn1cnc(C[C@H](NC(=O)[C@@H](NC(=O)Nc2cc(C(F)(F)F)cc(C(F)(F)F)c2)C(C)C)C(=O)OC)c1`, the growth with HCT-15 colon is -78.6% [100 µM] (active); with HT29 colon it was -81% [100 µM] (active); in the experiment on SNB-75 CNS it was -100% [100 µM] (active); in the experiment with SNB-19 CNS, -90.8% [100 µM] (active); with U251 CNS, -94.3% [100 µM] (active); in the experiment with PC-3 prostate, -91.8% [100 µM] (active). Besides, the growth was -98% [100 µM] (active) in the experiment on SK-MEL-5 melanoma; -94.6% [100 µM] (active) in the experiment on UACC-62 melanoma; -86% [100 µM] (active) with LOX IMVI melanoma; -96% [100 µM] (active) in the experiment on SK-MEL-28 melanoma; -86% [100 µM] (active) in the experiment on SK-MEL-2 melanoma; -86.8% [100 µM] (active) in the experiment on SN12C renal. The growth in the experiment on UO-31 renal was -97% [100 µM] (active); in the experiment with TK-10 renal it was -98.7% [100 µM] (active); in the experiment with ACHN renal, -98.7% [100 µM] (active); in the experiment with A498 renal, -89.5% [100 µM] (active); in the experiment with MOLT-4 leukemia, -54.9% [100 µM] (active).
As to `CCCCCCCCCCCCCCCCNC(=S)N/N=C/c1ccc(O)cc1O`, the growth was 50.7% in the experiment on HCT-15 colon; 37% in the experiment with HT29 colon; 113% with SNB-75 CNS; 89.1% in the experiment on SNB-19 CNS; 59.6% in the experiment on U251 CNS; 63.5% in the experiment on PC-3 prostate. For the same compound, the growth in the experiment on SK-MEL-5 melanoma was 63.4%; with UACC-62 melanoma it was 56.5%; in the experiment with LOX IMVI melanoma, 60.6%; with SK-MEL-28 melanoma it was 88.7%; in the experiment on SK-MEL-2 melanoma it was 75.4%; with SN12C renal, 74.2%. Besides, the growth in the experiment on UO-31 renal is 49.8%; in the experiment on TK-10 renal it was 57.8%; with ACHN renal, 77%; in the experiment on CAKI-1 renal, 55.9%; in the experiment with MOLT-4 leukemia, 48.5%.
Regarding `CCN(CC)C(=O)C1(C)CCCC2(C)c3cc(OC(C)=O)ccc3CCC12` (stereo not given), the growth in the experiment with HCT-15 colon is 87%; in the experiment on HT29 colon, 82.9%; with SNB-75 CNS it was 80.9%; in the experiment on SNB-19 CNS, 96.5%; in the experiment with U251 CNS, 81.5%; with PC-3 prostate, 76.2%. The growth in the experiment with SK-MEL-5 melanoma is 67.6%; in the experiment on UACC-62 melanoma, 73.1%; in the experiment with LOX IMVI melanoma it was 101%; with SK-MEL-28 melanoma, 88.5%; in the experiment with SK-MEL-2 melanoma, 80.3%; in the experiment on SN12C renal, 91.7%. Moreover, the growth is 54.4% in the experiment on UO-31 renal; 78.1% with TK-10 renal; 80.7% in the experiment on ACHN renal; 76.8% in the experiment on CAKI-1 renal; 83.9% in the experiment with A498 renal; 64.1% in the experiment with MOLT-4 leukemia.
In the case of `COC(=O)c1cc(Nc2ccc(O)c3c2C(=O)c2c([N+](=O)[O-])ccc(O)c2C3=O)cc(C(=O)OC)c1`, the growth was 16.3% with HCT-15 colon; 36.5% in the experiment with HT29 colon; 59.1% in the experiment with SNB-75 CNS; 76.9% in the experiment with SNB-19 CNS; 74.8% with U251 CNS; 70.9% in the experiment with PC-3 prostate. In addition, the growth is -49% (active) in the experiment on SK-MEL-5 melanoma; 48.8% in the experiment on UACC-62 melanoma; 59.5% in the experiment on LOX IMVI melanoma; 30.8% in the experiment with SK-MEL-28 melanoma; 10.6% in the experiment on SK-MEL-2 melanoma; 70.5% in the experiment with SN12C renal. Further, the growth in the experiment on UO-31 renal was 67.1%; in the experiment with TK-10 renal it was 60.4%; in the experiment on ACHN renal, 90.5%; in the experiment with A498 renal, 93.8%; in the experiment on CCRF-CEM leukemia it was 23%; in the experiment on MOLT-4 leukemia, 25.5%.
